Assay [1] in a line: Cell Viability - LYMP1-002 - Assay at 24 hr (AID 993). Further: on the % scale 0 is the no-effect control and ±100 the full control effect. The gist of the method:
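qHTS cytotoxicity at 24 h: CellTiter-Glo ATP luminescence in lymphoblastoid line LYMP1-002 incubated with compound at 37 °C. Concentration-response modeled with the Hill equation for AC50; tetraoctylammonium bromide served as positive control.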

Assay [2] in a line: Cell Viability - LYMP1-002 - Assay at 40 hr (AID 994).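 Further: 0% = DMSO only and full inhibition = 92 µM tetraoctylammonium bromide; nearly all actives have a fitted effect of over 60% in size.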 The gist of the method: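 Cytotoxicity was read as loss of cellular ATP (CellTiter-Glo luminescence) after 40 hr compound exposure at 37 C of 2500 LYMP1-002 lymphoblastoid cells per well. Concentration-response data were fitted with the standard Hill equation to give AC50.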
Assay [3] is described as follows: qHTS Assay for Identification of Small Molecule Inducers of Hypoxia Response (AID 2120; active means well fitted curve in the direction sought with a large enough effect in the signal ratio, with a control signal flat, not every such curve was filed as active; the % refers to the signal ratio; further: 0% is about no effect). The gist of the method:
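Reporter induction read as the CCF4 blue/green (460nm/530nm) emission ratio after 2.5 h dye loading at room temperature. ME-180 HRE-beta-lactamase cells received titrated compounds for 17 h at 37 degrees Celsius; AC50 values derived.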

The target in assay [4] is Bile acid receptor (Homo sapiens) (UniProt Q96RI1). The assay can be described thus: qHTS assay for small molecule antagonists of farnesoid X receptor signaling (AID 588526; calls by dose curve; further: on the % scale 0 is the no-effect control and ±100 the full control effect). A digest of the protocol:
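Beta-lactamase reporter antagonist mode: HEK293T FXR-UAS-bla cells, titrated compound, CDCA stimulation, 16 h 37 C, CCF4 dye 2 h RT. Data normalized to CDCA 50 uM and DMSO; Hill-fit IC50.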
On the technique in general: In qHTS, concentration-response curves come from the screen itself.

The target of assay [5] is Glucocorticoid receptor (Homo sapiens) (UniProt P04150). The assay is described as follows: qHTS assay for small molecule agonists of glucocorticoid receptor signaling (AID 588532; active means well fitted curve in the direction sought with a large enough effect in the signal ratio, with a control signal flat; the % refers to the signal ratio;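 further: 100% = dexamethasone at 0.1 µM and 0% = DMSO only wells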). To be noted: HeLa MMTV-bla, beta-lactamase ratio, agonist, 18 h; stronger effect = higher value; percent of dexamethasone control, DMSO zero. A digest of the protocol:
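Using MMTV-bla HeLa cells in medium with 1% stripped FBS and 25 mM HEPES, compounds were titrated and incubated overnight-length (18 h). Beta-lactamase cleavage of CCF4 was quantified by dual-emission fluorescence.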

Assay [6] shares this target. The assay can be described thus: qHTS assay for small molecule antagonists of glucocorticoid receptor signaling (AID 588533; active means well fitted inhibition curve with a large enough effect in the signal ratio, with a control signal flat, not every such curve was filed as active; the % refers to the signal ratio;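 further: cells stimulated with 2 nM dexamethasone as agonist; on the % scale 0 is the no-effect control and ±100 the full control effect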). The gist of the method:
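Antagonist-mode qHTS: compound titrations added to GRE-bla HeLa cells, then dexamethasone 2 nM final; 18 h, 37 C. CCF4 FRET fluorescence normalized to dexamethasone and DMSO; IC50 from Hill fit.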

A short description of assay [7]: qHTS assay for small molecule antagonists of peroxisome proliferator-activated receptor delta signaling (AID 588535; active means well fitted inhibition curve with a large enough effect in the signal ratio, with a control signal flat, not every such curve was filed as active; the % refers to the signal ratio;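 on max response: cells co-treated with a PPAR-delta agonist as stimulator during compound exposure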). Particulars: HEK293T PPARd-UAS-bla, beta-lactamase FRET ratio, 18 h; 460 nm channel. A digest of the protocol: (§1)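 Titrations were run on PPAR-delta-UAS-bla HEK293T cells in charcoal/dextran-stripped serum, incubated 18 h at 37 C. CCF4 fluorescence (460/530 nm) after 2 h RT; Hill equation yields IC50 and maximal response.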

Assay [8] has as its target Peroxisome proliferator-activated receptor delta (Homo sapiens) (UniProt Q03181). Described as above. The gist of the method:
as §1

The target in assay [9] is Peroxisome proliferator-activated receptor gamma (Homo sapiens) (UniProt P37231). The assay can be described thus: qHTS assay for small molecule agonists of peroxisome proliferator-activated receptor gamma signaling (AID 588536; active means well fitted curve in the direction sought with a large enough effect in the signal ratio, with a control signal flat, not every such curve was filed as active; the % refers to the signal ratio;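 further: 0% = DMSO basal wells and 100% = rosiglitazone at 2 µM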). The gist of the method:
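Beta-lactamase reporter read-out: CCF4 fluorescence (ex 405, em 460/530 nm) after 2 h at RT. HEK293 GeneBLAzer cells were treated for 16 h at 37 C. Hill fits gave EC50 and efficacy versus 2 uM rosiglitazone (100%) and DMSO (0%).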

Assay [10] shares this target. The assay is described as follows: qHTS assay for small molecule antagonists of peroxisome proliferator-activated receptor gamma signaling (AID 588537; active means well fitted inhibition curve with a large enough effect in the signal ratio, with a control signal flat, not every such curve was filed as active; the % refers to the signal ratio;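 further: reporter cells co-stimulated with 50 nM rosiglitazone agonist during compound treatment; % of control where 0% means no effect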). A digest of the protocol:
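Antagonist-mode β-lactamase reporter screen run as a titration series. HEK293 PPARγ-UAS-bla cells are stimulated with rosiglitazone (50 nM final) for 16 h, then CCF4 is read at 460/530 nm. Data are scaled between DMSO and rosiglitazone and fitted to the Hill equation.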

For assay [11], the target named is Vitamin D3 receptor (Homo sapiens) (UniProt P11473). The assay can be described thus: qHTS assay for small molecule antagonists of vitamin D receptor signaling (AID 588541; calls by dose curve;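 further: receptor activated by calcitriol during compound treatment; on the % scale 0 is the no-effect control and ±100 the full control effect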). The gist of the method: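 Antagonist-mode beta-lactamase reporter assay: HEK293T VDR-UAS-bla cells were exposed to titrated compound alongside 1-alpha,25-dihydroxyvitamin D3 at 3 nM final for 16 h. Values were normalized to the 50 nM agonist control and DMSO basal, with IC50 and efficacy from Hill equation fits.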

Assay [12] addresses Alpha-galactosidase A (Homo sapiens) (UniProt P06280). The assay is described as follows: Counterscreen for Glucocerebrosidase Inhibitors: qHTS Assay for Human alpha-Galactosidase at pH 4.5 (AID 992). Further: 0% is about no effect. The gist of the method:
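Fluorogenic 4-MU alpha-D-galactoside (80 uM) hydrolysis, 2 nM enzyme, pH 4.5 citrate buffer + 0.005% Tween-20; 20 min RT; NaOH/glycine pH 10 stop; Ex365/Em440. Compounds titrated 0.7 nM–77 uM; Hill-equation AC50.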

Assay [13] deals with alpha-glucosidase (Oryza sativa, rice) (UniProt Q653V4). The assay is described as follows: Counterscreen for Glucocerebrosidase Inhibitors: qHTS Assay for Rice alpha-Glucosidase at pH 5.0 (AID 997).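 Further: 0% = full activity with enzyme and -100% = basal without enzyme.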 A digest of the protocol:
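Endpoint fluorogenic assay at pH 5.0: compounds (0.7 nM to 77 uM) titrated against 4 nM rice enzyme and 400 uM 4-MU-alpha-glucoside for 20 min at room temperature; NaOH/glycine stop, read ex 365/em 440 nm, Hill-fitted AC50.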

Assay [14] can be described thus: qHTS Assay for Lipid Storage Modulators (AID 1519; calls by dose curve). Particulars: Drosophila S3 cells, BODIPY lipid droplet/cell ratio, laser cytometry, cells loaded with oleic acid. A digest of the protocol:
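Cells seeded at 5,000 per well were treated with compounds over a concentration series and loaded with oleic acid (400 uM, as added). Lipid droplet fluorescence (488 nm excitation, 500-530 nm channel) was read by laser-scanning cytometry and normalized to 20 uM Triacsin C.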

The target in assay [15] is Estrogen receptor (Homo sapiens) (UniProt P03372). The assay is described as follows: qHTS assay for small molecule antagonists of estrogen receptor alpha signaling (AID 588513; active means well fitted curve in the direction sought with a large enough effect in the signal ratio, with a control signal flat, not every such curve was filed as active; the % refers to the signal ratio; further: on the % scale 0 is the no-effect control and ±100 the full control effect). The gist of the method:
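Antagonist-mode qHTS in ER-alpha-UAS-bla HEK 293 cells: compound titration, 0.5nM estradiol for 18 h, CCF4 fluorescence, Hill-derived IC50.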

Assay [16] has the same target. The assay is described as follows: qHTS assay for small molecule agonists of estrogen receptor alpha signaling (AID 588514; calls by dose curve;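 further: 0% = vehicle only and 100% = reference agonist; nearly all actives have a fitted effect of over 70% in size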). The gist of the method:
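EC50 and efficacy came from Hill fits of beta-lactamase reporter signal (CCF4 dye, 2 h at room temperature) scaled between DMSO and 20 nM 17-beta-estradiol. Agonist mode: HEK293 ER-alpha-UAS-bla cells in charcoal/dextran-stripped serum medium, 18 h compound exposure at 37 C.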

The target of assay [17] is Androgen receptor (Homo sapiens) (UniProt P10275). The assay can be described thus: qHTS assay for small molecule agonists of androgen receptor signaling (AID 588515; active means well fitted curve in the direction sought with a large enough effect in the signal ratio, with a control signal flat; the % refers to the signal ratio; further: on the % scale 0 is the no-effect control and ±100 the full control effect). Particulars: AR-UAS-bla HEK293, beta-lactamase ratio, agonist 16 h; stronger effect = higher value. The gist of the method: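 Stimulation of an AR-responsive β-lactamase reporter in GripTite HEK293 cells was measured after 16 h compound exposure at 37 °C, via CCF4 fluorescence after 2 h RT. EC50 from Hill fits, normalized to R1881 at 30 nM.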

For assay [18] the target is unchanged. The assay can be described thus: qHTS assay for small molecule antagonists of androgen receptor signaling (AID 588516; active means well fitted curve in the direction sought with a large enough effect in the signal ratio, with a control signal flat, not every such curve was filed as active; the % refers to the signal ratio; further: on the % scale 0 is the no-effect control and ±100 the full control effect). A digest of the protocol: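 Compounds tested in titration against 10 nM R1881 in AR-responsive bla reporter HEK 293 cells; CCF4 fluorescence (460/530 nm) after 16 h exposure gave IC50 and efficacy.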
For assay [19], the target named is ATP-dependent 6-phosphofructokinase (Trypanosoma brucei brucei) (UniProt O15648). The assay is described as follows: qHTS Assay to Find Inhibitors of T. brucei phosphofructokinase: hit validation (AID 492961). The gist of the method: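 Measures ADP output of PFK (1.25 nM) at 0.1 mM ATP, 0.5 mM F6P, pH 8.0 TEA buffer with 5 mM MgCl2. No-enzyme wells define full inhibition; uninhibited enzyme wells define zero.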

Assay [20] has as its target Ubiquitin carboxyl-terminal hydrolase 1 (Homo sapiens) (UniProt O94782). The assay can be described thus: Inhibitors of USP1/UAF1: Pilot qHTS (AID 504865).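 Further: rhodamine fluorescence freed from ubiquitin-rhodamine substrate followed over time; top concentration of the series differs between compounds; on the % scale 0 is the no-effect control and ±100 the full control effect; nearly all actives have a fitted effect of over 35% in size.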 A digest of the protocol: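 Enzyme-free wells gave the negative control, while test wells held 1nM USP1/UAF1 preincubated with compound for 15 min at room temperature. Ub-Rho at 150nM final started the reaction, and fluorescence at 480/540 nm was recorded kinetically.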

Structures are written as SMILES. Inconclusive results are not listed. The source made the active and inactive calls. Unless noted, the call rests on the fitted dose curve; in most records, active means well fitted curve in the direction sought with a large enough effect; inconclusive means small, poorly fitted or top-dose-only effect, or another doubt; inactive means no such curve, though single readings can be large; an effect the other way counts as inactive or inconclusive.

Peroxisome proliferator-activated receptor gamma (Homo sapiens), sequence (P37231 whole entry, looked up): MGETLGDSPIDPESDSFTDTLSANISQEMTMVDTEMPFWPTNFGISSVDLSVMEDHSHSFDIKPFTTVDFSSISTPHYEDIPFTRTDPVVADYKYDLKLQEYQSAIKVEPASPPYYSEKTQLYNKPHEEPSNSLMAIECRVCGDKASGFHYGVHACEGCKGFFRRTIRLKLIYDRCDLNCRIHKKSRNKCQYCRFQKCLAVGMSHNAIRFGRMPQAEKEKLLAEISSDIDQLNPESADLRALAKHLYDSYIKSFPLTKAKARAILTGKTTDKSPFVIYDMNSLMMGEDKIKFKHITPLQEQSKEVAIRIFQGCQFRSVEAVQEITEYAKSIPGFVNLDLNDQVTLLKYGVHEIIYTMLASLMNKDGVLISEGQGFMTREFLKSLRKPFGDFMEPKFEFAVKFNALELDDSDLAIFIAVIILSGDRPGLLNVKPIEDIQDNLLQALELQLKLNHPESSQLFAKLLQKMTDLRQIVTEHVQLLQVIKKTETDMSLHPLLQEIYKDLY
Vitamin D3 receptor (Homo sapiens), sequence (P11473 whole entry, looked up): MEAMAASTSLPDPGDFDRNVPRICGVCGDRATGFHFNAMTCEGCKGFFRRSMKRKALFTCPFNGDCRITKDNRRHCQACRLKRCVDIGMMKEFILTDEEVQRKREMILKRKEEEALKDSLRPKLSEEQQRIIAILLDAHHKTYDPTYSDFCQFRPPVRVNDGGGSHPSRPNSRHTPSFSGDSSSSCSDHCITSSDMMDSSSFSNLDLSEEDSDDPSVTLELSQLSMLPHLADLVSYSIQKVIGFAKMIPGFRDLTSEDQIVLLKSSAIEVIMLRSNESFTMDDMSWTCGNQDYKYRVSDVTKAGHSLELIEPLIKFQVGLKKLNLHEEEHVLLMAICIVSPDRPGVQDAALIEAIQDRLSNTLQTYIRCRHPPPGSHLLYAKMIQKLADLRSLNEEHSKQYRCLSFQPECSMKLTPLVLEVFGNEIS
Estrogen receptor (Homo sapiens), sequence (P03372 whole entry, looked up): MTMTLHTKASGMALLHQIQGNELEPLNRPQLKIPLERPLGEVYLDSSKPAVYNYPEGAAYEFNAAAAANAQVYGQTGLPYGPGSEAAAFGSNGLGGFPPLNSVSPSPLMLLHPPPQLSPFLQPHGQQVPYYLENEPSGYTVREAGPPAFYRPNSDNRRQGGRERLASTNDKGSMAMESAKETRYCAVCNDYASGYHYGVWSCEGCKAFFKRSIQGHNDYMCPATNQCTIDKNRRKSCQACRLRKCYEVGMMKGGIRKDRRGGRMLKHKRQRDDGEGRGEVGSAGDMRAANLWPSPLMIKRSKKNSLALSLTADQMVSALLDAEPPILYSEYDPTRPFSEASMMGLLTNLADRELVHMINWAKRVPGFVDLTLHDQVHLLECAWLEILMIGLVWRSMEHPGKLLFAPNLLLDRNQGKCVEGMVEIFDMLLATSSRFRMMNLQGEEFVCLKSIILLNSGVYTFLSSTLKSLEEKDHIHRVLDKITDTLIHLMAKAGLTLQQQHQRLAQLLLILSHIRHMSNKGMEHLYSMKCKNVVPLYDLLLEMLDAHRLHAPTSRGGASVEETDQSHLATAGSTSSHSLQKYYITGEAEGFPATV
Glucocorticoid receptor (Homo sapiens), sequence (P04150 whole entry, looked up): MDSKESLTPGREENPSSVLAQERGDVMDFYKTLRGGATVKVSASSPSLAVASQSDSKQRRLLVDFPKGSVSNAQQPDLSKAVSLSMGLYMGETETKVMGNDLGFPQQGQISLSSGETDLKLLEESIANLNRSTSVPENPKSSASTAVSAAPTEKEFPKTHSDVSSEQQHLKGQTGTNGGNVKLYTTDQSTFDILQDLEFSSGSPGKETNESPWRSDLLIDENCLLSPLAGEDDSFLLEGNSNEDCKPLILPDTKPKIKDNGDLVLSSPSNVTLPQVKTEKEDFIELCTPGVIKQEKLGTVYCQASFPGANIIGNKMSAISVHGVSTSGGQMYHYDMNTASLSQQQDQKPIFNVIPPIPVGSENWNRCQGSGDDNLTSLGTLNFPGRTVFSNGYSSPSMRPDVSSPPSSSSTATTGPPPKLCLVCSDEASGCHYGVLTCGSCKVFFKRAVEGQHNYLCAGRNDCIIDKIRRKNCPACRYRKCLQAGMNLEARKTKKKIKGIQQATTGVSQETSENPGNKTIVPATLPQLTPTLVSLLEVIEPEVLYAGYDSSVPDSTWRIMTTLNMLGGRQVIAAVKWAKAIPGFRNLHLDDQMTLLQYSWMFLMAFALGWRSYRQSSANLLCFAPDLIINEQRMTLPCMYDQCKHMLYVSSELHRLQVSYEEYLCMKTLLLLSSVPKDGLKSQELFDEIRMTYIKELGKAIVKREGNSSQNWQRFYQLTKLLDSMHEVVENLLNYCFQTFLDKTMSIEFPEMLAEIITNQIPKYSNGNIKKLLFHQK
Alpha-galactosidase A (Homo sapiens), sequence (P06280 whole entry, looked up): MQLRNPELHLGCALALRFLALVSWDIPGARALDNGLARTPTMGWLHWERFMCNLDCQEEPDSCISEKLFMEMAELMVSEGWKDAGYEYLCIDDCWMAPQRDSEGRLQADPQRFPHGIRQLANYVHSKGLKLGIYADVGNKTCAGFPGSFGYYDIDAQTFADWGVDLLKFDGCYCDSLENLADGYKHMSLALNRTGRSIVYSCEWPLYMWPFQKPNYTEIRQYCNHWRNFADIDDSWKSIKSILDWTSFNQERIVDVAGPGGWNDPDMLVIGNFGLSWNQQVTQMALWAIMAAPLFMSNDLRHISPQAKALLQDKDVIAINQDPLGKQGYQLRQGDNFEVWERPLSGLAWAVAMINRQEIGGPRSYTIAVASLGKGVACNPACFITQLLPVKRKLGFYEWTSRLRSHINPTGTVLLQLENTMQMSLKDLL
Peroxisome proliferator-activated receptor delta (Homo sapiens), sequence (Q03181 whole entry, looked up): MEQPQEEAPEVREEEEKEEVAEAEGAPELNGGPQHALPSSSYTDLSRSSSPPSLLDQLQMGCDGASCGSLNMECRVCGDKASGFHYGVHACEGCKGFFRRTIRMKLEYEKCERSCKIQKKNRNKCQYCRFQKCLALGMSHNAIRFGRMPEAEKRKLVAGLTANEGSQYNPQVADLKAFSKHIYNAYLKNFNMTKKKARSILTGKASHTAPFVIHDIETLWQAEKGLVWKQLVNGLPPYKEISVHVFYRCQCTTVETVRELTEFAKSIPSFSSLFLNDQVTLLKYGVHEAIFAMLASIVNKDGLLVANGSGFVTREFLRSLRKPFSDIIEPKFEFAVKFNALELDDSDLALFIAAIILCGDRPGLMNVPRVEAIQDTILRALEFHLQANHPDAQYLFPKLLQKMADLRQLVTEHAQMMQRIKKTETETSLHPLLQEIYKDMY
Androgen receptor (Homo sapiens), sequence (P10275 whole entry, looked up): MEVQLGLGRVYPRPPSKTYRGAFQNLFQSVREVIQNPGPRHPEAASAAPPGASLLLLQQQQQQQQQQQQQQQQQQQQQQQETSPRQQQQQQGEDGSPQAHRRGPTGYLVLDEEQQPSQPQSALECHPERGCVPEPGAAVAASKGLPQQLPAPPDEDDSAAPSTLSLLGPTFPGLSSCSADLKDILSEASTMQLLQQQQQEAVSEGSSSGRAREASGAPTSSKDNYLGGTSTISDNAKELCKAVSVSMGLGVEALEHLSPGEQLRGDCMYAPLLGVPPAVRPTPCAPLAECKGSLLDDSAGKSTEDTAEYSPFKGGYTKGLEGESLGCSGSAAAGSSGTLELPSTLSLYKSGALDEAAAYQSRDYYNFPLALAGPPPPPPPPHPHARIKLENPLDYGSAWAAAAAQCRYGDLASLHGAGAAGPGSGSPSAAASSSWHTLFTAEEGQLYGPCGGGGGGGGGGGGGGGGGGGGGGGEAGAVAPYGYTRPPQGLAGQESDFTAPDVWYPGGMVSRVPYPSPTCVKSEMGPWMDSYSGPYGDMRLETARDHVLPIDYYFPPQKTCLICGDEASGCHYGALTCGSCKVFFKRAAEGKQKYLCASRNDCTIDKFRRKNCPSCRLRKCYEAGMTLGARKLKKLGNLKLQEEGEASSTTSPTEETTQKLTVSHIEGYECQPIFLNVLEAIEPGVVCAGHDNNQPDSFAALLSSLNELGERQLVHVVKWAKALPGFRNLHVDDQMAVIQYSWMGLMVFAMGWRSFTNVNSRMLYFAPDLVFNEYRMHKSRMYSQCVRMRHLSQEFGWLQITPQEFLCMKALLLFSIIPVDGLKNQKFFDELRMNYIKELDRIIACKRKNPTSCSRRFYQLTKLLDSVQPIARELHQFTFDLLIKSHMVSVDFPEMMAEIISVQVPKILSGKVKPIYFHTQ
Ubiquitin carboxyl-terminal hydrolase 1 (Homo sapiens), sequence (O94782 whole entry, looked up): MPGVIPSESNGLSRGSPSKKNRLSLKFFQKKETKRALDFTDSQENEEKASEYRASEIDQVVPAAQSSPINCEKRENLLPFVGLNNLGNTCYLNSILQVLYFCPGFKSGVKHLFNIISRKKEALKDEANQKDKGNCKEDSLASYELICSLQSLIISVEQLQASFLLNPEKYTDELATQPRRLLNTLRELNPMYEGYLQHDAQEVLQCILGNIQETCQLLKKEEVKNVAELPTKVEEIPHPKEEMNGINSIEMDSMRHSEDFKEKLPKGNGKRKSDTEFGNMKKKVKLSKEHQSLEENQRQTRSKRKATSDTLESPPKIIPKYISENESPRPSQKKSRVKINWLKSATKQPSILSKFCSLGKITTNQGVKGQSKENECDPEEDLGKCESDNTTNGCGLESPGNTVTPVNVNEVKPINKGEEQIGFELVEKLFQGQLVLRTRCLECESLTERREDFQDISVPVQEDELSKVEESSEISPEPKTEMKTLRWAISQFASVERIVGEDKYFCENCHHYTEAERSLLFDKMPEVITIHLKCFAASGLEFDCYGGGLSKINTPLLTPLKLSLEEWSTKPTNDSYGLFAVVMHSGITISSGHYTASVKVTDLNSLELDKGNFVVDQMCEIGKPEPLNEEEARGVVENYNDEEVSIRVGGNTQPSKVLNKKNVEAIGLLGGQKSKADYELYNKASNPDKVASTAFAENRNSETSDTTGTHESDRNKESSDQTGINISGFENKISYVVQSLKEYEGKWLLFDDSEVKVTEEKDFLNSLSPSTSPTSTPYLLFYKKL

Regarding `C=C1C[C@]23C[C@@]1(O)CC[C@H]2[C@@]12C=C[C@H](O)[C@@](C)(C(=O)O1)[C@H]2[C@@H]3C(=O)O`, the outcome in [1], in assay [2], in assay [3], in [4], in assay [6] and in assay [8] was inactive. Moreover, the compound was classed as inactive in assay [9], in assay [10] and in [11]. Also, the activation in assay [5] is -5.06% (inactive). Further, the max response in assay [7] was determined as 8.68%.

With `CC(C)C[C@H](NC(=O)[C@@H]1O[C@H]1C(=O)O)C(=O)NCCCCN=C(N)N`, the outcome in [12] and in [13] was inactive.

With `CCc1cccc2c3c([nH]c12)[C@@](CC)(CC(=O)O)OCC3`, the activity change, negative = inhibition in [14] (at 25.7 µM (top of the series)) is -1.67% (inactive). Besides, the max response in assay [14] (measured here: cell count channel max response) was 8.85%; in [14] (measured here: lipid channel max response) it was 4.97%.

For `COc1ccc(CCC(=O)c2c(O)cc(O[C@@H]3O[C@H](CO)[C@@H](O)[C@H](O)[C@H]3O[C@@H]3O[C@@H](C)[C@H](O)[C@@H](O)[C@H]3O)cc2O)cc1O`, the outcome in assay [1], in assay [2], in assay [3], in assay [15], in assay [16] and in [18] was inactive. In addition, the outcome in assay [6], in [9] and in assay [11] was inactive. The results for the activation in assay [17] and in [5] were 12.1% (inactive) and -0.542% (inactive), respectively.

For the compound `C[C@]1(C2CCCC2)Cc2cc(OCC(=O)O)c(Cl)c(Cl)c2C1=O`, the outcome in [12] and in assay [13] was inactive.

Take `CCOC(=O)C(CCc1ccccc1)NC(C)C(=O)N1Cc2ccccc2CC1C(=O)O` (configuration not stated): the compound was called inactive in [19] and in assay [20].

`O=C(/C=C/C=C/c1ccc2c(c1)OCO2)N1CCCCC1`: the compound was called inactive in assay [20], in [15], in assay [16], in [8] and in assay [11]. Further, in [7], the max response was -63.1%.
